PubChem BioAssay (NCI)
About 83,000 compounds went through this panel and 20% of them were active in at least one assay; those are over-represented in the sample as a whole.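 Compound tested at a single concentration for 48 hours in 96-well plates; a percent growth value below 10 was scored as active.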 Calls of active or inactive are those of the source.

Experiments:
Experiment in all cases: NCI-60 one-dose screen, 48 h (100 = growth as untreated, 0 = no growth, -100 = all killed)
Conditions in all cases: 10 µM unless noted
SK-MEL-2 melanoma = system: SK-MEL-2 melanoma
EKVX NSCLC = system: EKVX NSCLC
SN12C renal = system: SN12C renal
UO-31 renal = system: UO-31 renal
TK-10 renal = system: TK-10 renal
ACHN renal = system: ACHN renal
CAKI-1 renal = system: CAKI-1 renal
A498 renal = system: A498 renal
CCRF-CEM leukemia = system: CCRF-CEM leukemia
MOLT-4 leukemia = system: MOLT-4 leukemia
RPMI-8226 leukemia = system: RPMI-8226 leukemia
OVCAR-8 ovarian = system: OVCAR-8 ovarian
OVCAR-5 ovarian = system: OVCAR-5 ovarian
OVCAR-4 ovarian = system: OVCAR-4 ovarian
SK-OV-3 ovarian = system: SK-OV-3 ovarian
IGROV1 ovarian = system: IGROV1 ovarian
OVCAR-3 ovarian = system: OVCAR-3 ovarian
HS 578T breast = system: HS 578T breast
NCI/ADR-RES ovarian = system: NCI/ADR-RES ovarian

Measured: growth

CN(C(=O)NCc1cccc(F)c1Cl)[C@H](COC(=O)Nc1cc2ccccc2cn1)CC(O)CO (some centres undefined)
inactive: SK-MEL-2 melanoma 113% | EKVX NSCLC 77.4% | SN12C renal 86.1% | UO-31 renal 51.8% | TK-10 renal 101% | ACHN renal 107% | CAKI-1 renal 25.8% | A498 renal 54.7% | CCRF-CEM leukemia 64.9% | MOLT-4 leukemia 94.9% | RPMI-8226 leukemia 119% | OVCAR-8 ovarian 88.1% | OVCAR-5 ovarian 95.8% | OVCAR-4 ovarian 94.6% | SK-OV-3 ovarian 78.5% | IGROV1 ovarian 71.9% | OVCAR-3 ovarian 103% | NCI/ADR-RES ovarian 98.6%
active: HS 578T breast -0.749%

CC(=O)Oc1ccccc1C(=O)N=C1[Se]CCCN1C(=O)c1ccccc1OC(C)=O
inactive: SK-MEL-2 melanoma 91.4% | EKVX NSCLC 75.7% | ACHN renal 20.8% | CAKI-1 renal 52.5% | A498 renal 68.6% | CCRF-CEM leukemia 22.1% | RPMI-8226 leukemia 80.8% | OVCAR-8 ovarian 47% | OVCAR-5 ovarian 90.8% | OVCAR-4 ovarian 78.8% | SK-OV-3 ovarian 141% | IGROV1 ovarian 11.7% | HS 578T breast 24.9% | NCI/ADR-RES ovarian 29%
active: SN12C renal -15.2% | UO-31 renal -55.8% | TK-10 renal 6.56% | MOLT-4 leukemia 9.25% | OVCAR-3 ovarian 7.64%

S=C(c1cccs1)N1CCN(c2cccc(Cl)c2)CC1
inactive: SK-MEL-2 melanoma 99% | EKVX NSCLC 115% | SN12C renal 101% | UO-31 renal 88.8% | TK-10 renal 101% | ACHN renal 100% | CAKI-1 renal 92.4% | A498 renal 96.7% | CCRF-CEM leukemia 87.9% | MOLT-4 leukemia 92.5% | RPMI-8226 leukemia 86.3% | OVCAR-8 ovarian 104% | OVCAR-5 ovarian 97.2% | OVCAR-4 ovarian 101% | SK-OV-3 ovarian 107% | IGROV1 ovarian 89.9% | OVCAR-3 ovarian 106% | HS 578T breast 120% | NCI/ADR-RES ovarian 104%

CCCCCCCCCCCCCCCCCCOc1ccccc1CC(=O)OCC[N+](CC)(CC)CC
active: SK-MEL-2 melanoma -10.1% | RPMI-8226 leukemia -3.45% | IGROV1 ovarian -26.9%
inactive: EKVX NSCLC 43.4% | SN12C renal 15.2% | UO-31 renal 89.5% | TK-10 renal 38.5% | ACHN renal 64.4% | CAKI-1 renal 35.6% | A498 renal 65.9% | CCRF-CEM leukemia 15.7% | MOLT-4 leukemia 12.8% | OVCAR-8 ovarian 17.7% | OVCAR-5 ovarian 41% | OVCAR-4 ovarian 19.1% | SK-OV-3 ovarian 66.2% | OVCAR-3 ovarian 31.4% | HS 578T breast 38.2% | NCI/ADR-RES ovarian 95.9%

COc1ccc(-c2cc3c4c(nc5ccccc5c4c2)CC(c2cc(OC)c(OC)c(OC)c2)O3)cc1 (centres undefined)
inactive: SK-MEL-2 melanoma 66.3% | EKVX NSCLC 65% | SN12C renal 32.3% | A498 renal 70.4% | CCRF-CEM leukemia 99.1% | MOLT-4 leukemia 102% | RPMI-8226 leukemia 25.1% | OVCAR-8 ovarian 32% | OVCAR-5 ovarian 18.4% | SK-OV-3 ovarian 20.2% | IGROV1 ovarian 52.5% | OVCAR-3 ovarian 41.9% | HS 578T breast 13.2% | NCI/ADR-RES ovarian 41.4%
active: UO-31 renal -26.3% | TK-10 renal 7.8% | ACHN renal -46% | CAKI-1 renal 1.26% | OVCAR-4 ovarian -9.24%

Cc1ccc(C(=O)NCCNc2nccc(-c3c(-c4cccc(F)c4)nc4sccn34)n2)cc1
inactive: SK-MEL-2 melanoma 70.7% | EKVX NSCLC 38.5% | SN12C renal 47.3% | UO-31 renal 23% | TK-10 renal 75.6% | ACHN renal 29.5% | CAKI-1 renal 40.1% | A498 renal 32.8% | CCRF-CEM leukemia 49.4% | MOLT-4 leukemia 56.5% | RPMI-8226 leukemia 53.8% | OVCAR-8 ovarian 55% | OVCAR-5 ovarian 69.2% | OVCAR-4 ovarian 67.8% | SK-OV-3 ovarian 64.3% | IGROV1 ovarian 23.1% | OVCAR-3 ovarian 61.6% | HS 578T breast 33% | NCI/ADR-RES ovarian 55.6%

Cc1cc(N2CCCC2)nc(N(CCCNc2ccnc3cc(Cl)ccc23)Cc2ccccn2)n1
active: UO-31 renal 5.6%
inactive: SK-MEL-2 melanoma 71.7% | EKVX NSCLC 66.2% | SN12C renal 52% | TK-10 renal 80.3% | ACHN renal 80.8% | CAKI-1 renal 84.4% | A498 renal 42% | CCRF-CEM leukemia 55% | MOLT-4 leukemia 46.7% | RPMI-8226 leukemia 28% | OVCAR-8 ovarian 49.2% | OVCAR-5 ovarian 59.6% | OVCAR-4 ovarian 81% | SK-OV-3 ovarian 76.5% | IGROV1 ovarian 50.7% | OVCAR-3 ovarian 59.5% | HS 578T breast 72.6% | NCI/ADR-RES ovarian 39.2%

Fc1cc(-c2nnc3sc(-c4ccc(Cl)cc4Cl)nn23)c(Cl)cc1Cl
active: CCRF-CEM leukemia -78.6% | HS 578T breast -14.7%
inactive: SK-MEL-2 melanoma 94.7% | EKVX NSCLC 73.3% | SN12C renal 82.8% | UO-31 renal 73% | TK-10 renal 109% | ACHN renal 73.7% | CAKI-1 renal 86.5% | A498 renal 109% | MOLT-4 leukemia 134% | RPMI-8226 leukemia 84% | OVCAR-8 ovarian 82.6% | OVCAR-5 ovarian 96.6% | OVCAR-4 ovarian 26.2% | SK-OV-3 ovarian 77.1% | IGROV1 ovarian 86.1% | OVCAR-3 ovarian 99.4% | NCI/ADR-RES ovarian 89.4%

Cc1cc(=O)oc2cc(OC(=O)N3CCN(C)CC3)ccc12
inactive: SK-MEL-2 melanoma 116% | EKVX NSCLC 99.2% | SN12C renal 97.9% | UO-31 renal 85.3% | TK-10 renal 125% | ACHN renal 96.6% | CAKI-1 renal 89.7% | A498 renal 105% | CCRF-CEM leukemia 104% | MOLT-4 leukemia 97.7% | RPMI-8226 leukemia 108% | OVCAR-8 ovarian 103% | OVCAR-5 ovarian 98.7% | OVCAR-4 ovarian 104% | SK-OV-3 ovarian 110% | IGROV1 ovarian 110% | OVCAR-3 ovarian 106% | HS 578T breast 99.4% | NCI/ADR-RES ovarian 104%

COc1cc(C(=O)/C=C/c2ccc(OCCCCCC[P+](c3ccccc3)(c3ccccc3)c3ccccc3)cc2)cc(OC)c1OC
inactive: CAKI-1 renal 13.2% | CCRF-CEM leukemia 20.3% | MOLT-4 leukemia 14% | OVCAR-4 ovarian 10.1% | NCI/ADR-RES ovarian 74.4%
active: SK-MEL-2 melanoma -67.3% | EKVX NSCLC -9.14% | SN12C renal -63.8% | UO-31 renal 1.6% | TK-10 renal -72% | ACHN renal -44.5% | A498 renal -42% | RPMI-8226 leukemia 0.339% | OVCAR-8 ovarian -45.5% | OVCAR-5 ovarian -13% | SK-OV-3 ovarian -35.9% | IGROV1 ovarian -60.2% | OVCAR-3 ovarian -48% | HS 578T breast -6.89%

O=C(Cc1ccc(F)c(Cl)c1)Nc1cc(C2(C(F)(F)F)CC2)nn1Cc1ccccc1
inactive: SK-MEL-2 melanoma 18.9% | EKVX NSCLC 68.1% | SN12C renal 49.3% | UO-31 renal 42.4% | TK-10 renal 81% | ACHN renal 35.9% | CAKI-1 renal 10.1% | CCRF-CEM leukemia 15% | MOLT-4 leukemia 93% | RPMI-8226 leukemia 75.8% | OVCAR-8 ovarian 25.3% | OVCAR-5 ovarian 91.4% | OVCAR-4 ovarian 75% | IGROV1 ovarian 62.2% | OVCAR-3 ovarian 63.4% | HS 578T breast 26.2% | NCI/ADR-RES ovarian 56.9%
active: A498 renal -2.62% | SK-OV-3 ovarian -13.1%

Cc1nc2ccccc2n1CC1C(=O)NC(=O)NC1=O
active: A498 renal -34.3%
inactive: SK-MEL-2 melanoma 120% | EKVX NSCLC 106% | SN12C renal 104% | UO-31 renal 91.3% | TK-10 renal 107% | ACHN renal 109% | CAKI-1 renal 104% | CCRF-CEM leukemia 103% | MOLT-4 leukemia 98.1% | RPMI-8226 leukemia 115% | OVCAR-8 ovarian 105% | OVCAR-5 ovarian 103% | OVCAR-4 ovarian 107% | SK-OV-3 ovarian 107% | IGROV1 ovarian 106% | OVCAR-3 ovarian 119% | HS 578T breast 110% | NCI/ADR-RES ovarian 99.3%

Cc1c(C(=O)N[C@@H](Cc2ccccc2)C(=O)C(=O)NCc2ccc(F)cc2)[nH]c2ccccc2c1=O
inactive: SK-MEL-2 melanoma 108% | EKVX NSCLC 85.3% | SN12C renal 78.9% | UO-31 renal 106% | TK-10 renal 107% | ACHN renal 97.8% | CAKI-1 renal 96.9% | A498 renal 75.8% | CCRF-CEM leukemia 103% | MOLT-4 leukemia 87.5% | RPMI-8226 leukemia 87.9% | OVCAR-8 ovarian 102% | OVCAR-5 ovarian 104% | OVCAR-4 ovarian 90.6% | SK-OV-3 ovarian 99.6% | IGROV1 ovarian 96.8% | OVCAR-3 ovarian 102% | HS 578T breast 105% | NCI/ADR-RES ovarian 102%

COc1cc(Nc2nc(NCCN)nc3cc[nH]c(=O)c23)cc(OC)c1
inactive: SK-MEL-2 melanoma 30.8% | EKVX NSCLC 87.5% | SN12C renal 70.3% | UO-31 renal 112% | TK-10 renal 95.3% | ACHN renal 99% | CAKI-1 renal 94.1% | A498 renal 111% | CCRF-CEM leukemia 68.6% | MOLT-4 leukemia 74.4% | RPMI-8226 leukemia 80% | OVCAR-8 ovarian 76.3% | OVCAR-5 ovarian 67.9% | OVCAR-4 ovarian 80.7% | SK-OV-3 ovarian 51.4% | IGROV1 ovarian 57.8% | OVCAR-3 ovarian 109% | HS 578T breast 82.5% | NCI/ADR-RES ovarian 98.6%

OC(COc1ccccc1)CN1CCN(c2ccc(Cl)cc2)CC1 (centres undefined)
active: CCRF-CEM leukemia -5.19%
inactive: SK-MEL-2 melanoma 104% | EKVX NSCLC 109% | SN12C renal 97.2% | UO-31 renal 78.8% | TK-10 renal 105% | ACHN renal 107% | CAKI-1 renal 94.7% | A498 renal 104% | MOLT-4 leukemia 93.1% | RPMI-8226 leukemia 95.1% | OVCAR-8 ovarian 93.9% | OVCAR-5 ovarian 111% | OVCAR-4 ovarian 97.6% | SK-OV-3 ovarian 102% | IGROV1 ovarian 124% | OVCAR-3 ovarian 100% | HS 578T breast 100% | NCI/ADR-RES ovarian 101%

Brc1c[n+](Cc2ccc3ccccc3c2)cn1Cc1ccc2ccccc2c1
inactive: SK-MEL-2 melanoma 17.3% | EKVX NSCLC 60.1% | SN12C renal 37.6% | UO-31 renal 77.4% | TK-10 renal 43.6% | ACHN renal 90.6% | CAKI-1 renal 38.4% | MOLT-4 leukemia 12.6% | OVCAR-5 ovarian 46.8% | SK-OV-3 ovarian 34.9% | NCI/ADR-RES ovarian 97.5%
active: A498 renal -0.664% | CCRF-CEM leukemia 5.13% | RPMI-8226 leukemia -46.3% | OVCAR-8 ovarian 8.2% | OVCAR-4 ovarian -13.2% | IGROV1 ovarian -51% | OVCAR-3 ovarian -4.19% | HS 578T breast -7.66%
